According to PubChem BioAssay AID602261 (Sanford-Burnham Center for Chemical Genomics, 2012):
The campaign covered roughly 360,000 compounds. About 2,400 (0.67%) were called active.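 The calls were made as follows: active = compounds whose normalised, plate-corrected inhibition of enzyme fluorescence in the single-dose primary screen is 50% or more; inactive = the rest.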 Many of the other results were omitted from the sample, so actives are more common in it than they were.

biological target: Fatty acid synthase (Homo sapiens) (UniProt P49327); assay: FAS thioesterase domain inhibitors, primary screen, biochemical, fluorescence intensity, uHTS (AID 602261); details: recombinant FAS-TE, OMFH fluorogenic substrate, fluorescence endpoint; at 15 µM; hits give high values;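 also: 0% = DMSO with enzyme and 100% = substrate without enzyme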
Sequence (P49327 whole entry, looked up, the tested form may be a part): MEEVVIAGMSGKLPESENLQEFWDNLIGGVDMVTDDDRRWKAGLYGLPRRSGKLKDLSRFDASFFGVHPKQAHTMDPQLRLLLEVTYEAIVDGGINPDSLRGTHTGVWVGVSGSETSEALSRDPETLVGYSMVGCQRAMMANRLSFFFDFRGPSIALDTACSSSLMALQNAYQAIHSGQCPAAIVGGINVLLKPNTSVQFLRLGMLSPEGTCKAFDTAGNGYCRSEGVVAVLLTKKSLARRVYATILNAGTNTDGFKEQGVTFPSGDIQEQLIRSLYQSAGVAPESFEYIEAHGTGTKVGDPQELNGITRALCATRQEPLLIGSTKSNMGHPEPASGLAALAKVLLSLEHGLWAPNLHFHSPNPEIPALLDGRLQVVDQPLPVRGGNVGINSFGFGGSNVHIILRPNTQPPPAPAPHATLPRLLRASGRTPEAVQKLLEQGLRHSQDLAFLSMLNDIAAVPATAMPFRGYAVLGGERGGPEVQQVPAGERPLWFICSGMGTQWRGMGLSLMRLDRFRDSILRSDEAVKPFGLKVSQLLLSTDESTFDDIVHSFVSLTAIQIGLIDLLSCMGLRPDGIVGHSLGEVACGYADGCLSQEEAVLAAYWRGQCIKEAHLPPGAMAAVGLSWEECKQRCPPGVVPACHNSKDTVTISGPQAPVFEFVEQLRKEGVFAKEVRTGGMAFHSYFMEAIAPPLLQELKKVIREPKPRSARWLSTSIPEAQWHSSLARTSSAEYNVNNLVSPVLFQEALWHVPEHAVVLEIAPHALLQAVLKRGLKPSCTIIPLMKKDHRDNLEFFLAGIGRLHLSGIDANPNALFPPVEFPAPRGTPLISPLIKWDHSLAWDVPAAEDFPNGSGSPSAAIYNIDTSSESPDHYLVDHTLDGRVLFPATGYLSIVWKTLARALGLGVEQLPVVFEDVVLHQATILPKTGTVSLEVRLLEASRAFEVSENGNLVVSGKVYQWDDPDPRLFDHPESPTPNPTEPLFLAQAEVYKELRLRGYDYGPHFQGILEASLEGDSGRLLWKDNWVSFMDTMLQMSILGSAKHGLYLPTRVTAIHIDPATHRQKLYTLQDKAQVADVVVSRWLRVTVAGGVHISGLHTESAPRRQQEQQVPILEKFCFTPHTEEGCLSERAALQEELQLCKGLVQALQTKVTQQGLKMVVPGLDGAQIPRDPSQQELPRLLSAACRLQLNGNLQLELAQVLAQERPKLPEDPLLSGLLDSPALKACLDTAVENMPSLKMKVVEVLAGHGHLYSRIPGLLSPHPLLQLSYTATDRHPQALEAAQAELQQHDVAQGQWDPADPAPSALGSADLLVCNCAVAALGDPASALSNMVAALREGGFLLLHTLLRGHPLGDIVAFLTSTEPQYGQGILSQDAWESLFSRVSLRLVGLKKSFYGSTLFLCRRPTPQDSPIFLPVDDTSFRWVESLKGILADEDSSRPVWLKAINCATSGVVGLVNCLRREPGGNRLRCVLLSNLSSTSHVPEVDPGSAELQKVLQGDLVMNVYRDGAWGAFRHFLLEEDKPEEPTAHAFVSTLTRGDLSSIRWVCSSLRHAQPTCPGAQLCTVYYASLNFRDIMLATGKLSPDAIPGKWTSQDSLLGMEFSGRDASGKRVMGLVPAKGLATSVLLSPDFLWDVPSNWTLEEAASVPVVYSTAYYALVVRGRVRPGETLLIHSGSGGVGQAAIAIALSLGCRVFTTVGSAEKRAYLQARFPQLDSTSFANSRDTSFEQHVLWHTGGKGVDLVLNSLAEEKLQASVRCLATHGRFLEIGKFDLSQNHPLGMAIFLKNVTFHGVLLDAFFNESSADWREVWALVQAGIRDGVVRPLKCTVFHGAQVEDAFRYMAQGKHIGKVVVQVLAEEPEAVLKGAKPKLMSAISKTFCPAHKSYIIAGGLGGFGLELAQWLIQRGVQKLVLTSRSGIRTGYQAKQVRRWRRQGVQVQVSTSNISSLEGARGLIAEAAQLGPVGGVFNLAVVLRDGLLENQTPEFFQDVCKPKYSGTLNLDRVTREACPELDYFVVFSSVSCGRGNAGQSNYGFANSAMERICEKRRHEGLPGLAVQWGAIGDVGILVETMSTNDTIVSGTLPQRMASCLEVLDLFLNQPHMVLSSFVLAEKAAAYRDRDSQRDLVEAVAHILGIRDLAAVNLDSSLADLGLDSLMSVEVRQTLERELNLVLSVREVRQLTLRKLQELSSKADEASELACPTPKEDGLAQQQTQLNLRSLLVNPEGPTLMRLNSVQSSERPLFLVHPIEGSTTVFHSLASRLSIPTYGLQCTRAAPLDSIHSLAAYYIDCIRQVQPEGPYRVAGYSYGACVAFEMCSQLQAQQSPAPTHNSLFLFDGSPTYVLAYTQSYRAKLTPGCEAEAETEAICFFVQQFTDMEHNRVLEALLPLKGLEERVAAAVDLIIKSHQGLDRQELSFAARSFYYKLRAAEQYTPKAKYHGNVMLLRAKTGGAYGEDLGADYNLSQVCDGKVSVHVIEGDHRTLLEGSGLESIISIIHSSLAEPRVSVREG

inhibition, active:
COc1ccc([N+](=O)[O-])cc1NC(=O)COC(=O)/C=C/c1ccco1 71.2%
O=C(Nc1ccc(OC(F)(F)F)cc1)c1ccc2c(c1)no[n+]2[O-] 50.7%
CCOc1ccc(Nc2nc(Cl)nc(N3CCN(c4ccc(OC)cc4)CC3)n2)cc1 57.9%
C#CCN(C[C@H]1[C@H](OC(=O)NC2CCCC2)[C@H](OC(=O)NC2CCCC2)C[C@H]2C(=O)N(c3ccccc3)C(=O)[C@@H]12)S(=O)(=O)c1ccc(C)cc1 69.1%
Cc1sc2nc(-c3ccccc3F)oc(=O)c2c1C 54.7%
O=S(=O)(Nc1cccc(-n2cnnn2)c1)c1cnc(Cl)c(Cl)c1 56.8%
COC(=O)c1cc(C(=O)NC(C)C2CC3CCC2C3)cc([N+](=O)[O-])c1 (stereo unspecified) 50.5%
CC(C)c1ccc2c(c1)c(SC(C)(C)C)c(CC(C)(C)C(=O)O)n2Cc1ccc(Cl)cc1 80.4%
COc1ccc([N+](=O)[O-])cc1N(CC(O)Cn1nnc2ccccc21)S(=O)(=O)c1ccc(C)cc1 (stereo unspecified) 51.1%
O=C1[C@H]2[C@@H](c3ccc(Cl)cc3)N3C(=O)N(c4cccc(F)c4)C(=O)[C@@]3(Cc3ccccc3)[C@H]2C(=O)N1C1CCCCC1 92.2%
COc1ccc(C2=NN(C(=O)CSc3nc(=O)n4ccc(C)cc4n3)C(c3ccc(C)cc3)C2)cc1 (stereo unspecified) 81.4%
COc1ccc(-c2nnc(SC(=O)N3c4ccccc4Sc4ccccc43)o2)cc1 51.9%

inhibition, inactive:
Nc1cc(OC(=O)c2ccccc2Br)nn1S(=O)(=O)c1ccccc1 5.4%
COc1cccc(NC(=O)C2c3cc(OC)c(OC)cc3C(=O)N(C)C2c2cccnc2)c1 (stereo unspecified) -9.1%
O=C(NCC1CCCCC1)c1cc(S(=O)(=O)N2CCCCC2)ccc1N1CCOCC1 3.8%
CCc1nc2ccc(C(=O)N(C)Cc3ccco3)cn2c1N(C)C(=O)Cc1ccccc1 -8%
COc1ccc(CNC(=O)CN2CCC(n3nnc4cc(F)ccc43)CC2)cc1 1.6%
COc1ccc(NC(=O)C2Cc3c(-c4ccc5c(c4)OCO5)ccnc3O2)cn1 (stereo unspecified) 1.3%
CCOC1=C2[C@@H](CN(S(=O)(=O)c3ccc(C)cc3)[C@H]2c2ccccc2F)[C@H]2C(=O)N(Cc3ccccc3)C(=O)[C@H]2C1 35.8%
CC1CCCCN1C(=O)CCS(=O)(=O)Cc1ccccc1 (stereo unspecified) -4.6%
FC(F)(F)c1cccc(-c2cc3ccccc3nc2N2CCCC2)c1 18.4%
CCN1CCN(C(=O)/C=C\C(=O)O)CC1 -3%
O=C(NCc1ccco1)c1ccc(CS(=O)(=O)Cc2ccc(F)cc2)o1 -5.6%
Cc1cccc([C@@H]2[C@@H]3C(=O)N(Cc4ccccc4)C(=O)[C@@H]3[C@]3(C)C(=O)N(c4ccc(Br)cc4)C(=O)N23)c1 39.4%
Cc1cc2c(cc1C)N(C(=O)CN1C(=O)c3ccccc3C1=O)C(C)(C)c1ssc(=S)c1-2 43.2%
O=C(N1CCCC1)C12CC3CC(C1)CC(C(=O)N1CCCC1)(C3)C2 -5.3%
Nc1ccc(SCCN2C(=O)c3ccccc3C2=O)cc1 -1.7%
Cc1cccc(OCC(=O)OCC(=O)Nc2ccc(Cl)cn2)c1 -6.1%
CC(C)CNC(=O)COC(=O)/C=C/c1ccco1 -7.5%
COc1cc(-c2n[nH]c(=S)n2Cc2ccccc2)cc(OC)c1OC -3.4%
CCOC(=O)c1nnn2c1nc(N1CCN(c3ccccc3)CC1)c1ccccc12 19.9%
CC(C)C(=O)Nc1cccc(NC(=O)c2ccc([N+](=O)[O-])cc2Cl)c1 -13.2%
CCCn1cc(S(=O)(=O)c2ccc(C)cc2)c(=O)c2cc(OCC)ccc21 9.4%
CCN1C(=O)[C@H]2[C@@H](c3ccc(-c4ccc(OC)cc4)cc3)N[C@@](Cc3ccccc3)(C(=O)OC)[C@H]2C1=O 39.2%
COc1ccc(NC2=CC(=S)NC(C)(C)C2)cc1 -11%
COCCSc1nnc(NC(=O)c2cc(OC)c(OC)cc2[N+](=O)[O-])s1 -10.4%
CC1CCN(C(=S)c2cccc(O)c2)CC1 -0.1%
Cc1ccc(C)c2[nH]c(=O)c(CCNC(=O)CC(C)C)cc12 -6.6%
CC[C@@]12C(=O)N(c3ccccc3)C(=O)N1[C@H](c1ccc(Br)cc1)[C@@H]1C(=O)N(C(C)(C)C)C(=O)[C@@H]12 13.2%
CCCCOC(=O)NCN1C(=O)C2C3C=CC(C3)C2C1=O (stereo unspecified) -2.4%
COc1ccc(Br)cc1CN(C)CC(=O)Nc1cc([N+](=O)[O-])ccc1OC 42.3%
CC1(C)OC(=O)N2CCc3ccccc3C21C (stereo unspecified) -4.7%
CC(OC(=O)CNC(=O)c1cccc(F)c1)C(=O)NC1CCCCC1C (stereo unspecified) -5.6%
CN1C(C(=O)NCc2ccco2)CC2Cn3c(nc4ccccc43)C21 (stereo unspecified) -11.9%
CCc1nnc(NS(=O)(=O)c2ccc(NC(=O)c3cccc(OC(F)(F)C(F)F)c3)cc2)s1 15.6%
COc1ccc(/C=C/C(=O)c2cc(Br)ccc(=O)c2O)cc1 6.9%
Cc1ccc(S(=O)(=O)Nc2ccc3c(c2)C(=O)N([C@H](C)CO)C[C@@H](C)[C@@H](CN(C)C(=O)Nc2cccc4ccccc24)O3)cc1 -2.7%
CC(=O)c1cnc(-c2ccccc2)s1 -1.4%
COc1ccc(C(c2nnnn2Cc2cccs2)N2CCN(c3ccccc3)CC2)cc1OC (stereo unspecified) 14.2%
Cc1cc(C)c2nc(-c3cccnc3)cc(C(=O)Nc3ccc(S(=O)(=O)Nc4onc(C)c4C)cc3)c2c1 -0.1%
CCCCCCN1CCN(C2CN(Cc3cn(Cc4ccc(F)cc4)nn3)S(=O)(=O)C2)CC1 (stereo unspecified) -7.8%
NC1=NC(=O)C2(COC(c3ccccc3Cl)OC2)S1 (stereo unspecified) -3.8%
CC(C)C[C@@H]1Cc2[nH][nH]c(=O)c2[C@H](CCc2ccccc2)O1 -59.6%
O=C(Cc1ccc([N+](=O)[O-])cc1)NCCc1ccc2c(c1)OCO2 18.8%
CCOC(=O)Nc1ccc(S(=O)(=O)N(C)C(C)C)cc1 -3.7%
CC1(C)Cc2nc3sc4c(SCC(=O)NC(c5ccccc5)c5ccccc5)ncnc4c3cc2CO1 -7.6%
